Experimental data published in PubChem BioAssay AID1508600 (Functional Genomics Laboratory (NCATS/FGL), 2020).
Screen size: about 53,000 sequences; about 3,700 (7%) were called active. The sample as a whole holds a higher share of actives than the screen did. Values without a mark were called inactive.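 Rule for the calls: active = gene knockdowns whose robust z-score for IL-1 alpha signal is at least 2 or at most -2, so actives lie on both sides; inactive = the rest.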

test: Components of the Cytosolic LPS Sensing Pathway: Gene Identification via Genome-wide siRNA Screen; settings: RAW264.7 macrophages, IL-1a HTRF, actives lie on both sides, screened at 100 nM (by protocol), cells primed 5 h with Pam3CSK4 first
From the text: Non-canonical inflammasome activation by cytosolic LPS is a critical component of the host response to Gram-negative bacterial infection, however we lack a comprehensive understanding of the cellular processes that control this pathway. Here we describe a genome-wide siRNA screen to identify genes regulating the mouse macrophage IL-1 alpha response to cytosolic LPS.
RAW264.7 cells were maintained in complete DMEM media, comprising DMEM with 4.5 g/L glucose, 10% FBS (Gemini Bio-Products, West Sacramento, CA), 2 mM Glutamine (Lonza) and 20 mM HEPES (Lonza), hereafter complete DMEM.
The RNAi screen was conducted in 384-well format using the Ambion Silencer Mouse Genome siRNA Library (#4391425), which consists of three unique, nonoverlapping, nonpooled siRNAs for each of 17,000 gene targets. siRNA reagents ([…]) were stamped into 384-well white flat-bottom microplates (Corning, 3570) using a Velocity11 VPrep liquid handling system (Agilent) integrated into a BioCel robotic platform (Agilent) in columns 1-22, leaving columns 23-24 empty for negative (Ambion, Negative control #1) and positive (mouse Casp4) controls, respectively. The median value of each plate's negative control column was used to normalize sample wells, and the positive control was used to assess transfection efficiency and assay performance.
Lipofectamine RNAiMAX Transfection Reagent ([…]; Invitrogen) was added in […] serum-free, antibiotic-free media to plate wells using a Thermo Scientific Matrix WellMate and Microplate Stacker. Plates were incubated for 45 min at room temperature to allow for the sufficient formation of siRNA-lipid complexes. Cells were seeded at a density of 1x10^4 cells per well in 20 microL media containing 20% (vol/vol) FBS without antibiotics. The final concentration of siRNA in each well was 100 nM. Cells were cultured for 48h at 37 degrees C in 5% CO2 before addition of […] of TLR ligand Pam3CSK4 for 5 hours. The medium was then removed, replaced with […] growth media and cell were transfected with […] of LipidA and TransIT-TKO (Mirus) for 24 hour. At the end of the LipidA treatment, […] of supernatant was transferred to a 384 Greiner Bio-one non-binding low volume plate and […] of IL-1a HTRF reagent (Cisbio, 62MIL1APEH) was added and incubated at room temperature overnight. The plates were read on an EnVision plate reader (PerkinElmer). Cell viability was measured by adding 20ul Cell Titer Glo to the original plate and running a luminescence read on the EnVision. The quantified IL-1a signal for each siRNA gene-targeted well was divided by the median of the negative control wells and multiplied by 100 to achieve a negative control normalized value for each well/siRNA. This normalized value was then used to generate a robust z-score by first taking the log of each value and then by subtracting the median and dividing by the […].

| Sequence | z-score |
| --- | --- |
| GCCGGAAGAAACUCAUGCUTT against Mad2l1bp | -0.152 |
| GGAAUGCUAUCAGAGAAGATT against Zmym5 | -0.0365 |
| GGCAACUUAAGUUUUACAGTT against Tmem170 | -0.898 |
| CGUGUGAAGAAAAUUGAUGTT against Mmp27 | 0.568 |
| CGAAUACCUGAAGUGCAAATT against Art3 | 0.454 |
| CCGUGAAUUUGGAUGAUGGTT against T2 | -1.98 |
| GCCGGAUUGAGAUCUCUAUTT against 1500015L24Rik | 0.734 |
| GCAGCUAAGAAGACCACUATT against Zfp185 | 2.15 (active) |
| CCUGGUAUCCAAGAGGAAGTT against Myt1 | 2.52 (active) |
| GCUCAGAAUAUCACAUCAATT against Ppm1b | -1.59 |
| GAUUUGAGACCCAGAUCAUTT against Gzmm | 2.08 (active) |
| GGAACGUGAAUCUACAGCATT against Tex43 | -2.73 (active) |
| GGGAAUUUCGGCUGUUUUATT against Cts8 | 1.85 |
| GGAAAUAAUGUUACUGACATT against Zfp445 | -0.178 |
| GGGCAUCAAGUGUAAAAAATT against Med7 | -0.384 |
| GGAGAUGAAAAGAGAAAUCTT against Cct6b | 2.41 (active) |
| GCAAAUCCCAGCUCAAUGUTT against Zfp810 | -1.65 |
| CCAGUUUAUCACAUAACCUTT against Wasl | -0.928 |
| GGAGAGUAUGGACAGUAUUTT against Pgc | 2.96 (active) |
| CGGUUAGUCUGUCAGUAUCTT against Xrcc3 | 0.488 |
| GGAAACUUUUGGAAGACUATT against Jmjd6 | 2.02 (active) |
| GGCUGAAUGUCGCUUAGAGTT against 9030612E09Rik | -0.875 |

| Sequence | z-score |
| --- | --- |
| CGCUGCUUUUCCUAGCAGATT against Orai1 | 0.194 |
| GGCCACCGUUCAAAAAAUUTT against Dctn5 | -0.226 |
| GGCGUGUAUGUCAAAAAUATT against Grip1 | -0.201 |
| GGUUCUAUGUUGACAAUCATT against Osgin2 | 0.621 |
| AAACCAUACUUGAAAGAAATT against Olfr943 | -0.36 |
| CCUACCUUCAUUCGCUUCGTT against Cpz | 2.61 (active) |
| GGUGCUGGAGAAGAACAUGTT against Map2k3 | 1.51 |
| GGAAAUGUGGAGAGAAAAUTT against P2ry4 | 1.02 |
| GGACUAUGUGGCCCAGUGUTT against Nat8f5 | -1.11 |
| GCGGUAUCCUAGCUGUGAATT against Brsk1 | -0.0667 |
| GCAAGAGACCAUGAGAAAUTT against Ccdc18 | -0.149 |
| GGAGAGAAUGGACCAUCUCTT against Rnase10 | -1.16 |
| GCUCAACUUACGUUCACUCTT against Vps72 | -2.53 (active) |
| GGUGUAUACUGUGAAAUCATT against Notch1 | -0.319 |
| GCCUCUGUUCCAUCUUGGATT against F830104G03Rik | 1.61 |
| GGAUCUUAGUAAUAUUGGUTT against Ash2l | -0.72 |
| CGGAAUGUAGGACACGAAUTT against Ltb | -0.267 |
| GGCCUUGUAUGAAUUAUUUTT against Sqle | 2.18 (active) |
| GGUGGAAAGUGCAUAGACATT against Notch3 | 0.789 |
| GGACACAGAAUGUUCUUGGTT against Rps3 | 0.029 |
| GGUGAUAUAGCUAUUUUCUTT against Fbxw11 | 0.711 |
| GGAUGAGUUCCUUUUACUATT against Cntnap4 | 0.285 |

| Sequence | z-score |
| --- | --- |
| GGGCCAAUAGGAGUUCUUUTT against Tcf20 | 0.285 |
| GGGAAAAGAUUCAGCUAGATT against Ntn4 | -1.16 |
| CCCUUUAAUACAUACAGUUTT against Mesp2 | 1.14 |
| CGGGUGAUGCCUAUGUCAUTT against Gsn | 0.837 |
| GGUACAUCUAUUUCUUGUUTT against Ncam2 | -1.2 |
| CGGAAUCUGACUGGUAUCGTT against Banp | -1.21 |
| GGGCUUGAAAUUGAAAUGUTT against Ccl9 | -1.09 |
| AGGAAUGCCCAGGUCUCAGTT against Lst1 | -1.07 |
| CGGGAAUCCUAUCUAUCAATT against Smox | 0.762 |
| GCUGAGUGAAUCCACGUACTT against Mzb1 | -2.65 (active) |
| GACUACAAAGGAGAGCAAATT against Igfbp6 | 2.07 (active) |
| GGUUGCACUCAUCUUAAAATT against Zfp9 | 1.59 |
| CGACCUGCUCUCAUAGCUUTT against Sycn | -0.702 |
| GGUAACGGGACCAACACUUTT against Otop3 | 1.26 |
| GGAUCUCUUAGGUAUCUUATT against Nlrp14 | 1.45 |
| GCAUUUAAAAUACACGGUGTT against Arg1 | 0.264 |
| GGAUAGAAAACAGUAUCUGTT against Fggy | 1.07 |
| GGAAGUAUGAAAUUAUCAGTT against Car12 | 0.0371 |
| GGACAUGUCGGAUGGCUUCTT against P4ha1 | 0.212 |
| GGCAGUUUGUUAAUGAAUGTT against Pcsk1 | -0.901 |
| GGUCAGCAUUUGCUAUGAATT against Tmsb15l | -2.02 (active) |
| GGAGCUCAUUAGCAAAUAUTT against Olfm5 | -0.859 |

| Sequence | z-score |
| --- | --- |
| CCUUUUGAUGCAUCCCGUCTT against Bpifb3 | 0.709 |
| GCAUUCACCGUACGUAUUCTT against Id4 | 0.187 |
| GCCUGACAAUAGUCAUUUCTT against Olfr985 | -2.03 (active) |
| GGGCAAACUCUAGAGCUACTT against Pdgfrl | -0.0578 |
| GGUCAGGUUGCCAAGAAGGTT against Sbds | 1.59 |
| GGUUCAGAUCCACAGCCAGTT against Asic2 | -2.12 (active) |
| GCGCAUCUAUGAAAAAACATT against Cerk | -0.471 |
| GGUACUGAGGUGAGCCUCUTT against Myocd | -2.45 (active) |
| GCACCUCCUUAUGUGUCAUTT against Chrm2 | 0.729 |
| GGUAGAGAACCAGAGGCAUTT against Ninj2 | -0.164 |
| CCUAUCUUGUCCGGUUUACTT against Cyb5rl | 3.99 (active) |
| GGUUUGAUGACAAAUACACTT against Spcs2 | 1.6 |
| GGUAAUGAGGACAUGGAUCTT against Lyrm4 | 0.467 |
| GGAGAGACGUAAGAGGCGATT against Zrsr2 | 0.0858 |
| GGCAGUCAACAAAGAAGACTT against Metap1d | -0.711 |
| GGAGAAAUUCUAUGGUAUUTT against 5031434C07Rik | 2.18 (active) |
| GGAUGUCUAUUUUUGGUCATT against Esd | -0.819 |
| GCCUGAUUCAGAGUAUAAATT against Col14a1 | -1.24 |
| GGGCACAAAGAUAUGAAUATT against Lgals3bp | 0.147 |
| GGUACUGGAAAUCUGUAUGTT against Nlgn1 | -0.332 |
| CGUGGACUUUAAGGAGCUGTT against Gdf7 | -0.299 |
| GGAAGCUCUUCAACUCUACTT against Vps4b | 2.06 (active) |

| Sequence | z-score |
| --- | --- |
| GCGGAUUGUCUUCCUAGACTT against Smg9 | -1.14 |
| CCUACUGGAGUCUCCUCUUTT against Tmem116 | 0.36 |
| GGUGUGCCUAUGUUAUAGUTT against Slc13a5 | -0.982 |
| GGUAUUUUUUUCUCAGCCATT against Dhdh | -0.937 |
| GGAUCCAAGGCAAAGAUGUTT against Fto | 1.73 |
| GGAUGCAGAGAAGAAUCUGTT against Psmd6 | -2.65 (active) |
| CGAGCAUAAAAGUUAUGUGTT against Chaf1b | 1.07 |
| CCAAGCCUAAUAAAAUUCCTT against Lsr | 0.867 |
| GGAGGAUUGUCCACAUGGATT against Ccl27a | 4.32 (active) |
| GGGAACGCAACAUUUCUCCTT against Oxld1 | 2.34 (active) |
| GCUACAGUUUGUGGGUGACTT against Zmynd15 | 0.11 |
| GCAUGUGAUUACCUUUGUATT against Btbd10 | 0.633 |
| GGUACUUUCCUUUCGAUGCTT against Skint10 | -0.524 |
| GGACCAUGUGGACUUUAGCTT against Sema7a | -0.522 |
| CCAGAUUGUCACUUGCUACTT against Skint3 | 1.25 |
| ACCUCAAGACAGUGCAAAUTT against H2bc4 | -1.41 |
| GCAUCGACAACCUCUCUAGTT against Hba-x | 3.15 (active) |
| GGCUCAAGGAACAUGAGGCTT against Gtsf2 | -0.0452 |
| CCAAUAUCUCCAAAUAGAATT against Atp8b1 | -0.974 |
| GGUCAAUGCUACUAAUGAATT against Ankrd61 | 0.661 |
